Test results published in article PMC4336329 (PLoS ONE, 2015).
In all, about 310,000 compounds went through this assay and about 14,000 (4.5%) showed an effect of 50% or more. Effects have a minus sign here. This excerpt belongs to a sample that is enriched for strong results.

Each molecule was assayed against human ether-à-go-go-related gene (hERG) potassium channel (human, UniProt Q12809) (assay: primary screen, population patch clamp on CHO cells stably expressing hERG; higher = less effect of the substance).
human ether-à-go-go-related gene (hERG) potassium channel, sequence (Q12809 whole entry, looked up): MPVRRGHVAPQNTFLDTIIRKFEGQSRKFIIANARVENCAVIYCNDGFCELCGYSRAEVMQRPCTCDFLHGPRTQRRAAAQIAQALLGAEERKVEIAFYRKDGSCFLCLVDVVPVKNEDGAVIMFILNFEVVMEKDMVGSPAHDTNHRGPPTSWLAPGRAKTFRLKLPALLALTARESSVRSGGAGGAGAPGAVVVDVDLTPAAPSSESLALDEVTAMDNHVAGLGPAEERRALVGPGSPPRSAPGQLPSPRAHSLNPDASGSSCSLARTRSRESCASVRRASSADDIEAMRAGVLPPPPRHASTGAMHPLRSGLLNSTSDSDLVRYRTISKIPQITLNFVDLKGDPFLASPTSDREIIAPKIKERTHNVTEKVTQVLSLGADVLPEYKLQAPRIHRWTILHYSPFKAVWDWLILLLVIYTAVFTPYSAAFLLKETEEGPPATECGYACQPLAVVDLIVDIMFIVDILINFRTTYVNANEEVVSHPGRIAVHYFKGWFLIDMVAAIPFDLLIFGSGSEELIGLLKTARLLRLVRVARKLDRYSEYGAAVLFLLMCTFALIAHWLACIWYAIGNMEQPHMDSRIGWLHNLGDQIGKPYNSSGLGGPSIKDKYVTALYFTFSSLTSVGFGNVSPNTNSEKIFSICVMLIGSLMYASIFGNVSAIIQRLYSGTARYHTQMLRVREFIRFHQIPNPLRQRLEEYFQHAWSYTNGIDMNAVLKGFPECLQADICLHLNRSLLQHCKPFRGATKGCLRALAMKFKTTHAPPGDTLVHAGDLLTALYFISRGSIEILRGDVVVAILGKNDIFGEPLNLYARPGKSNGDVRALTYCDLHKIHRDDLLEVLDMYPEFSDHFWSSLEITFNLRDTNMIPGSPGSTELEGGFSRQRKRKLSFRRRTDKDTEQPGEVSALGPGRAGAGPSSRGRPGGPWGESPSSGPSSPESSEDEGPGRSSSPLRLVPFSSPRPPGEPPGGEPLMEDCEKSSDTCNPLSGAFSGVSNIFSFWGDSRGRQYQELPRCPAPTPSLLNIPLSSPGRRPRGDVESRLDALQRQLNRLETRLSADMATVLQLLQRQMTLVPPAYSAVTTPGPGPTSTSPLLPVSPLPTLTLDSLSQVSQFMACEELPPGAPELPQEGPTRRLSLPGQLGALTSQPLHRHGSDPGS
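Further: peak tail current of the secondary pulse compared with the same well before compound.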

Structure (SMILES) | hERG current change (%, negative = inhibition) at 10uM
COc1ccc(OC)c(C2=Nn3c(nnc3-c3ccco3)SC2)c1 | -12.6%
CCOC(=O)CN(C(=O)CN1CCC(n2nnc3cc(C)ccc32)CC1)c1ccccc1 | -53.8%
CCOc1ccc(S(=O)(=O)N(C)CC(=O)NCc2ccccn2)cc1Cl | -27.8%
O=C(c1ccc(S(=O)(=O)c2ccccc2Cl)c([N+](=O)[O-])c1)N1CCN(Cc2ccccc2)CC1 | -25.3%
COc1ccc(CCN(C)C2CCCN(S(=O)(=O)c3ccccc3)C2)cc1OC (stereo not drawn) | -77.2%
CCCS(=O)(=O)N1CCC(C(=O)NCCCOC)CC1 | -0.339%
O=C(N/N=C/c1ccc(Br)cc1)c1cc[n+](Cc2ccccc2)cc1.[Cl-] | -10.7%
COc1cccc(NS(=O)(=O)c2cc3c(cc2C)NC(=O)CO3)c1 | -38.7%
COc1ccc(CNCC(O)(c2ccc(Cl)cc2)c2ccc(Cl)cc2)cc1OC | -30.9%
O=C(CN1CCN(c2ccc(F)cc2)CC1)NCc1ccc(Cl)cc1 | -62.7%
COc1ccc(-c2n[nH]c3c2CN(C(=O)c2ccc(OC)c(OC)c2)CC3)cc1 | -15.5%
Cc1cn2c(=O)c(C(=O)N3CCN(c4ccccc4F)CC3)cnc2s1 | -6.27%
O=C(Nc1ccccc1)N(Cc1ccc(Cl)cc1)CC(O)C(F)(F)F (stereo not drawn) | 8.33%
CC(C)=CC(=O)N1CCCC(N2CCN(c3ccccc3C)CC2)C1 (stereo not drawn) | -16%
COC(=O)C(=O)/C=C(\O)c1ccc(C)cc1 | -2.4%
O=C(CN1C(=O)S/C(=C\c2ccccc2)C1=O)NCCCn1ccnc1 | -23.4%
N#Cc1cccc(NC(=O)CCn2ccnc2)c1 | 2.87%
CCCN(CC(=O)Nc1ccccc1C)C(=O)CSc1ccccc1C | 7.42%
CN(C)CCN(C(=O)c1ccc2c(c1)CCCC2)c1nc2c(F)cccc2s1.Cl | -14.6%
COC(=O)c1ccc(CSc2nc3sc(C)c(C)c3c(=O)[nH]2)cc1 | 0.764%
O=C(C[n+]1cc(Br)cc2ccccc21)c1ccccc1.[Br-] | -21.7%
CCCCN(Cc1nc2ccccc2c(=O)[nH]1)C(=O)CN1C(=O)NC2(CCCCC2)C1=O | -41.9%
COc1ccc(C)cc1Nc1n[n+](-c2ccccc2)c(-c2ccc(N(C)C)cc2)s1.[Cl-] | -49.3%
COc1cccc(OCC(O)CN2CCN(c3ncccn3)CC2)c1.Cl (stereo not drawn) | -11%

Structure (SMILES) | hERG current change (%, negative = inhibition) at 10uM
CN(C)c1ccc(/C=C(\NC(=O)c2ccccc2)C(=O)NCc2cccnc2)cc1 | -18.9%
COc1ccccc1C1CC(c2ccc(NS(C)(=O)=O)cc2)=NN1C(=O)c1ccccc1 (stereo not drawn) | -50.9%
CCOc1ccc(N2C(=O)CC(NCCNc3ccc([N+](=O)[O-])cn3)C2=O)cc1 (stereo not drawn) | -77.5%
Cc1cc(NC(=O)CSc2nc3ccc(Cl)cc3[nH]2)no1 | 9.82%
CCCN1CCN(C(=S)Nc2ccc3nc(N4CCN(CC)CC4)cc(C)c3c2)CC1 | 2.61%
CCN1C(=O)N[C@@H](c2cccc(C(F)(F)F)c2)[C@@H](C(=O)OC)[C@H]1C | -19%
c1ccc(CN2CCN(Cc3ccc4c(c3)OCCO4)CC2)cc1 | -10.6%
Cc1ccc2nc(C3CCN(CC(=O)Nc4ccc5c(c4)OCCO5)CC3)[nH]c2c1 | -50.6%
O=C(Cc1ccc(Cl)c(Cl)c1)N/N=C/c1cccnc1 | -40%
Cc1ccc(O)c(-c2cc3ccccc3[nH]2)c1 | -15.8%
C[C@H](NC(=O)[C@@H]1CSC2c3ccccc3C(=O)N21)C(=O)NC1CCCC1 (stereo partly drawn) | 10.5%
COc1ccc(CCNC(=O)COC(=O)C2COc3ccccc3O2)cc1 (stereo not drawn) | -0.23%
O=c1c(Cl)c(Nc2cccc(Cl)c2)cnn1-c1nc2ccccc2s1 | -2.51%
CCOc1ccc(NC(=O)c2ccc(CN3CCc4ccccc4C3)cc2)cc1 | 0.805%
Cc1ccc(CSCCNC(=O)CN(c2ccccc2)S(C)(=O)=O)cc1 | 1.75%
Cc1ccc(NC(=O)CN2CCOCC2)cc1 | 14.1%
CC[n+]1c(/C=C/c2ccc(OC(C)=O)c(OC)c2)ccc2ccccc21.[I-] | -4.85%
N#Cc1ccc(C23CC4(C2)[C@H](CN(Cc2ccc(C(F)(F)F)cc2)[C@@H]4c2ccccc2)C3c2ccccc2)cc1 (stereo partly drawn) | 13.5%
CCc1ccc(-c2cc(C(F)(F)F)n3nc(C(=O)Nc4cnn(Cc5ccccc5C)c4)cc3n2)s1 | 5.41%
CCN(CC)S(=O)(=O)c1cccc(C(=O)Nc2nncs2)c1 | 1.66%
Cn1ncc(C#N)c1/N=C/N(Cc1ccccc1)Cc1ccccc1 | -9.12%
CCCCn1c(CN(C)Cc2ccccc2)nc2c1c(=O)n(C)c(=O)n2C | -39.9%
Nc1nc(CN2CCN(c3ccccc3F)CC2)nc(Nc2ccc3c(c2)OCCO3)n1 | -74.4%
O=C(CSc1nnc2c(n1)[nH]c1ccc(F)cc12)Nc1ccccc1F | 19.5%

Structure (SMILES) | hERG current change (%, negative = inhibition) at 10uM
NC(=O)NC(=O)C(c1ccccc1)N1CCN(S(=O)(=O)c2ccc(Br)s2)CC1 (stereo not drawn) | -52.2%
COc1ccc2sc(N(CCCN(C)C)C(=O)c3nc4ccccc4s3)nc2c1.Cl | -5.36%
CCCCCCCNC(=O)C1(CC2CC(c3ccc(Cl)cc3)=NO2)CCN(C(=O)OC(C)(C)C)CC1 (stereo not drawn) | 21.1%
FC(F)(F)c1cc(-c2ccco2)nc(N2CCN(c3ccccc3)CC2)n1 | 1.67%
O=C(Nc1ccc(Cl)cn1)C1CCCN(c2ncnc3c2nc2n3CCCCC2)C1 (stereo not drawn) | -57.7%
O=C1N(Cc2cccc(Cl)c2)C[C@@H]2C[C@@H](c3ccsc3)N3CCC[C@@]123 | -60.1%
Cc1ccc(Cn2c(SCc3cccnc3)nc3c2c(=O)n(C)c(=O)n3C)cc1 | -0.713%
C=C1C(=O)O[C@@H]2C[C@@H](C)[C@@H]3C=CC(=O)[C@@]3(C)[C@@H](OC(=O)CC(=O)O[C@H]3[C@@H]4C(=C)C(=O)O[C@@H]4C[C@@H](C)[C@@H]4C=CC(=O)[C@]43C)[C@H]12 | -38.6%
CC1CCCC(NC(=O)CCC(=O)c2ccc(F)cc2)C1C (stereo not drawn) | 8.27%
CCCn1c(SCC(=O)c2ccc3c(c2)OCCO3)n[nH]c1=O | 22.6%
NC(=O)C1CCN(CC(=O)Nc2cc(Cl)ccc2Oc2ccccc2)CC1 | -67%
Cc1ccc(S(=O)(=O)N2CCN3CCCC3C2)cc1 (stereo not drawn) | -6.76%
Cc1nn(C(C)C(=O)NCCCN2CCCCC2C)c(=O)c2c1sc1ccccc12 (stereo not drawn) | -5.22%
Cc1ccc(NC(=O)CCN2C(=O)C3C4CCC(C4)C3C2=O)cc1[N+](=O)[O-] (stereo not drawn) | -0.749%
OCCC#Cc1ccc(CN2CCN(Cc3ccsc3)C(CCO)C2)cc1 (stereo not drawn) | -4.59%
Clc1ccc(SCCn2ccnc2)cc1 | -1.48%
Cc1ccc(Oc2nn[nH]n2)cc1 | 0.395%
CCOC(=O)c1c(N2CCN(c3ccccc3)CC2)cc(C)nc1C.O=C([O-])C(=O)[O-] | -72%
COc1ccc(NC(=O)C(=O)NNC(=O)C(C)Oc2ccc(Cl)cc2Cl)cc1 (stereo not drawn) | 19%
COC1CCN(C(=O)c2ccc(OC3CCN(CCc4ccccc4)CC3)cc2)CC1 | -29.8%
c1cn(CCCNc2ncnc3sc4c(c23)CCC4)cn1 | -37.5%
CN(C)S(=O)(=O)c1cccc(COC(=O)c2ccc(Cl)cc2O)c1 | -7.36%
CCN1CCN(c2nc3c(C)cccn3c(=O)c2/C=C(\C#N)S(=O)(=O)c2ccc(C)cc2)CC1 | -62.9%
COc1ccc(Cn2c(=O)oc3ccc(C)cc32)cc1 | 1.22%

Structure (SMILES) | hERG current change (%, negative = inhibition) at 10uM
O=c1[nH]c2ccc(Br)cc2c(-c2ccccc2)c1CN1CCOCC1 | -65.7%
COc1ccc2oc(=O)c(C(=O)Nc3ccccc3O)cc2c1 | 8.79%
O=C(CN1CCN(Cc2ccc(F)cc2)CC1)NCc1ccccc1 | -27.5%
CS(=O)(=O)O.O=C(O)c1ccc2c(c1)c1c3n2CCNC3CCC1 (stereo not drawn) | 20.7%
Cc1ccc(C)c(S(=O)(=O)N2CCN(c3nc(CN4CCOCC4)nc4sc(C)c(C)c34)CC2)c1 | -57.1%
COc1ccc(Nc2nc(-c3cc4cccc(OC)c4oc3=O)cs2)cc1 | 11.6%
O=c1c2sccc2nc(SCc2cc(=O)n3ccccc3n2)n1Cc1ccccn1 | -22.3%
COc1cc(-c2nc(C(=O)NC3CCCCC3)cc3c2[nH]c2ccccc23)cc(OC)c1OC | -8.67%
COc1ccc(N2CCN(C(=O)C3CCCN(c4ncnc5c4nc4n5CCCCC4)C3)CC2)cc1 (stereo not drawn) | -68.7%
COc1ccc(NC(=O)c2ccccc2NC(=O)CSc2ccc(Cl)cc2)cc1 | 3.21%
Cn1c2c(c(=O)[nH]c1=O)C(c1ccc(O)cc1)C1=C(N2)c2ccccc2C1=O (stereo not drawn) | -5.73%
CCN1CCN(c2ncnc3sc(C(=O)Nc4ccccc4F)c(C)c23)CC1 | -67%
Cc1ccc(C(C)C)c(OCC(=O)Nc2ccc3c(c2)nc(CCN2CCCCC2)n3C)c1 | -75.8%
O=C(Oc1c(-c2ccccc2)c(=O)n2c3c(cccc13)CC2)c1ccccc1 | -9.09%
CCOCc1c(C(=O)N2CCN(Cc3ccc(Br)s3)CC2)oc2ccccc12 | -30.9%
Cc1csc(NC(=O)CSc2nnc(-c3ccoc3C)o2)n1 | 4.99%
COc1ccc(NS(=O)(=O)c2cc3c(cc2C)NC(=O)CO3)c(OC)c1 | -15.3%
O=C(c1cn(Cc2ccccc2)nc1-c1cccnc1)N1CCN(Cc2ccccc2)CC1 | -33.5%
O=S(=O)(NCc1cccnc1)c1ccc(Cl)c(Cl)c1 | -10.9%
CCOc1cccc2sc(N(CCN(C)C)C(=O)c3ccc(Br)s3)nc12.Cl | -30.3%
CN1CCN(c2ccc(S(=O)(=O)N3CCCCC3)cc2NC(=O)Cc2ccccc2F)CC1 | -31%
